In PubChem BioAssay (NCATS):
Where “and” joins values, the source holds several entries; their conditions need not be identical. Equal values may be shown once. Results filed as inconclusive are left out. Calls of active or inactive are those of the source. Unless noted, the call rests on the fitted dose curve; in most records, active means well fitted curve in the direction sought with a large enough effect; inconclusive means small, poorly fitted or top-dose-only effect, or another doubt; inactive means no such curve, though single readings can be large; an effect the other way counts as inactive or inconclusive.

Columns and labels:
[1] = test system: GB4; test: qHTS profiling for inhibitors of Plasmodium falciparum proliferation (AID 504749); further: nearly all actives have a fitted effect of over 60% in size; further: potency means the concentration at half of the fitted maximal effect; details: P. falciparum in erythrocytes, SYBR Green DNA, 72 h; series mostly up to 28.7 µM
Outline: (§1)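 Quantitative HTS: compounds pinned into medium, infected erythrocytes added (0.3% parasitemia, 2.5% hematocrit), 72 h culture at 37 C under 5% CO2. Saponin/Triton lysis with SYBR Green I, overnight RT, then fluorescence read.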

[2] = test system: ICS; test: as above; details: P. falciparum in erythrocytes, SYBR Green DNA, 72 h; series mostly up to 28.7 µM
Outline: as §1

[3] = test system: P93_24; test: as above; details: P. falciparum in erythrocytes, SYBR Green DNA, 72 h; series mostly up to 28.7 µM
Outline: as §1

[4] = test system: PC26; test: as above; details: P. falciparum in erythrocytes, SYBR Green DNA, 72 h; series mostly up to 28.7 µM
Outline: as §1

[5] = test system: W2; test: as above; details: P. falciparum in erythrocytes, SYBR Green DNA, 72 h; series mostly up to 28.7 µM
Outline: as §1

[6] = S16 Schwann cell PMP22 intronic element firefly luciferase assay (AID 624032); further: nearly all actives have a fitted effect of over 30% in size; further: potency means the concentration at half of the fitted maximal effect
Outline: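 Rat S16 Schwann cells stably carrying a PMP22 intronic element-driven Fluc reporter were seeded overnight, then exposed to compounds for 24 h at 37 °C. Luminescence was normalized to PTC124 (positive control) and DMSO (0% activity).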

[7] = Confirmation and Secondary Assay for Modulators of Hemoglobin Beta Chain Splicing at IVS2 705 locus (AID 930);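 further: HeLa cells stably expressing the EGFP-705 splicing reporter; GFP fluorescence per well restored by corrected splicing of the IVS2-705 intron in EGFP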
Outline: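 Assay measures total GFP intensity per well in HeLa EGFP-705 cells after 2 days with compound; mis-splicing normally truncates EGFP, so fluorescence indicates corrected splicing.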

[8] = molecular target: Mitogen-activated protein kinase 10 (Mus musculus) (UniProt Q61831); test: JNK3 AlphaScreen Assay (AID 530; active means well fitted curve in either direction with a large enough effect, not every such curve was filed as active;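 further: kinase came from lysate of stimulated human HepG2 cells; signal reports phosphorylation of biotinylated GST-cJun 1-79 at Ser73 with 10 µM ATP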)
Outline: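 Phosphorylation of biotinylated GST-cJun(1-79) at Ser73 is measured by AlphaScreen proximity luminescence. Enzyme is JNK3 in HepG2 lysates activated with interleukin-1beta and tumor necrosis factor alpha; ATP is 10 uM final.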

[9] = molecular target: DNA dC->dU-editing enzyme APOBEC-3G (Homo sapiens) (UniProt Q9HC16); test: qHTS for inhibitors of Vif-A3G interactions: Validation (AID 588379)
Outline: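 Yellow fluorescence (Ex 488, Em 500-530) of Vif-coexpressing HeLa A3G-eYFP cells, scanned by Acumen cytometer, reports blocked A3G degradation. Cells plated at 700/well overnight at 37 deg C before compound addition, then a further overnight compound incubation at 37 deg C.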

[10] = molecular target: Cytochrome P450 3A4 (Homo sapiens) (UniProt P08684); test: qHTS Assay for Inhibitors and Substrates of Cytochrome P450 3A4 (AID 884); further: nearly all actives have a fitted effect of over 50% in size
Outline: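 Luminescent readout of luciferin produced by CYP3A4 (20 nM) dealkylation of Luciferin-PPXE, 25 uM (its KM). NADPH-driven reaction ran 60 min at RT after 10 min compound preincubation; data scaled to 57 uM ketoconazole as 100% inhibition.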

Measured: Potency

Sequence of Cytochrome P450 3A4 (Homo sapiens) (P08684 whole entry, looked up): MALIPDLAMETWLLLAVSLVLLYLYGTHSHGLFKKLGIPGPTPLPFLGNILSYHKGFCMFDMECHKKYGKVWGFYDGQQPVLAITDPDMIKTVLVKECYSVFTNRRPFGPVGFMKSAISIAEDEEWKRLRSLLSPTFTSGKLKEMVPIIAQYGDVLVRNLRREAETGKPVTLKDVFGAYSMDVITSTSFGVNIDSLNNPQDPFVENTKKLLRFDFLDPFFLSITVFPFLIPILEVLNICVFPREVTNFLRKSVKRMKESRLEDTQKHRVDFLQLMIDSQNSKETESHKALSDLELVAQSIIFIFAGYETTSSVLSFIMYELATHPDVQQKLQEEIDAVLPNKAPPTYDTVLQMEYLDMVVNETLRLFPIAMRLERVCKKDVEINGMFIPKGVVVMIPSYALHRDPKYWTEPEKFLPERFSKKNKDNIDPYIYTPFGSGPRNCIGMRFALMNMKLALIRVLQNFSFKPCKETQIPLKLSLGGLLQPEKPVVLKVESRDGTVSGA
Sequence of DNA dC->dU-editing enzyme APOBEC-3G (Homo sapiens) (Q9HC16 whole entry, looked up): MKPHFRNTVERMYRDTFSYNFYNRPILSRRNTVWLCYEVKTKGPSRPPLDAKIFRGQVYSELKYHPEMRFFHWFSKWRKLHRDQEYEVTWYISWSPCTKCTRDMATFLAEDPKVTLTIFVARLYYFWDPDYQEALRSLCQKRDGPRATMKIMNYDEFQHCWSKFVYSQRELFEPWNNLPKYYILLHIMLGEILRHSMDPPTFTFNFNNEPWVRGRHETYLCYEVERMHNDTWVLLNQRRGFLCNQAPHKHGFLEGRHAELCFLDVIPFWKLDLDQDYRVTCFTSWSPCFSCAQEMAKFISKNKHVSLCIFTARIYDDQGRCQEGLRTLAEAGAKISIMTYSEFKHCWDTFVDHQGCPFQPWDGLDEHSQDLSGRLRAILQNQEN

CC(=O)C1(O)Cc2c(O)c3c(c(O)c2C(OC2CC(N)C(O)C(C)O2)C1)C(=O)c1c(O)cccc1C3=O (stereo not drawn)
active: [1] 6.75 µM | [2] 3.55 µM | [3] 6.31 µM | [4] 5.36 µM | [5] 4.26 µM

C=C1NC(=O)c2cc(CN(C)c3ccc(C(=O)N[C@@H](CCC(=O)O)C(=O)O)s3)ccc2N1
active: [6] 0.0057 µM | [5] 13.5 µM

N#C/C(=C1/SCC(c2ccccc2Cl)S1)n1ccnc1 (stereo not drawn)
inactive: [5]
active: [6] 11.4 µM

Nc1nc2[nH]cc(CCc3ccc(C(=O)NC(CCC(=O)O)C(=O)O)cc3)c2c(=O)[nH]1 (stereo not drawn)
inactive: [6]
active: [1] 0.0849 µM | [2] 10 µM | [5] 0.0757 µM

CC(=O)OC1C([N+]2(C)CCCCC2)C[C@H]2C3CC[C@H]4C[C@H](OC(C)=O)C([N+]5(C)CCCCC5)CC4(C)C3CCC12C (stereo partly drawn)
active: [4] 16.9 µM
inactive: [2] | [3]

CC[C@@]1(O)CC2CN(CCc3c([nH]c4ccccc34)[C@](C(=O)OC)(c3cc4c(cc3OC)N(C)C3[C@@](O)(C(=O)OC)C(OC(C)=O)[C@]5(CC)C=CCN6CC[C@@]43C65)C2)C1 (stereo partly drawn)
active: [6] 0.51 µM | [1] 2.13 µM | [2] 0.708 µM | [3] 3.16 µM | [5] 0.953 µM
inactive: [7]

CC(=O)CC(c1ccccc1)C1C(=O)Oc2ccccc2C1=O (stereo not drawn)
inactive: [6] | [1] | [2] | [3] | [4] | [5]

CC(CN1CC(=O)NC(=O)C1)N1CC(=O)NC(=O)C1 (stereo not drawn)
inactive: [1] | [2] | [3] | [4] | [5]

CCCSS/C(CCO)=C(/C)N(C=O)Cc1cnc(C)nc1N
active: [6] 10.2 µM
inactive: [3] | [4] | [5]

C[C@@H]1CCN(C(=O)[C@H](CCCNC(=N)N)NS(=O)(=O)c2cccc3c2NC[C@H](C)C3)[C@@H](C(=O)O)C1
inactive: [6] | [1] | [2] | [3] | [4]

OC[C@@H](O)C(O[C@@H]1O[C@@H](CO)[C@H](O)[C@H](O)[C@H]1O)[C@H](O)[C@@H](O)CO (stereo partly drawn)
inactive: [1] | [2] | [3] | [4] | [5]

CCOC(=O)C(CCc1ccccc1)NC(C)C(=O)N1Cc2cc(OC)c(OC)cc2CC1C(=O)O (stereo not drawn)
active: [3] 5.01 µM | [4] 6.75 µM | [5] 5.36 µM

CC(C)C(=O)OCC(=O)[C@@]12OC(C3CCCCC3)O[C@@H]1CC1C3CCC4=CC(=O)C=C[C@]4(C)C3[C@@H](O)C[C@@]12C (stereo partly drawn)
active: [1] 1.07 µM | [2] 0.794 µM | [3] 0.891 µM | [5] 0.239 µM

CC(=O)O[C@]1(C(C)=O)CCC2C3CCC4=CC(=O)CCC4(C)C3(F)C(O)CC21C (stereo partly drawn)
inactive: [6] | [1] | [3] | [4]

CCCCCOC(=O)Nc1nc(=O)n(C2O[C@H](C)[C@@H](O)[C@@H]2O)cc1F (stereo partly drawn)
inactive: [6] | [1] | [2] | [3] | [4]

C[C@@H](O)[C@@H]1C(=O)N2C(C(=O)O)=C([C@H]3CCCO3)S[C@H]12
inactive: [1] | [2] | [3] | [4] | [5]

NC(CSSCC(N)C(=O)O)C(=O)O (stereo not drawn)
inactive: [6] | [1] | [2] | [3] | [4] | [5]

CNC1=CN(O)C(c2ccccc2)=c2cc(Cl)ccc2=N1
active: [1] 953 nM and 15.1 µM | [2] 3.98 µM | [4] 4.26 µM | [5] 1.2 µM

CCCC(=O)Nc1c(I)cc(I)c(C[C@H](CC)C(=O)O)c1I
inactive: [6] | [1] | [2] | [3] | [4]

CCN(CC)C(=O)[C@@]1(c2ccccc2)C[C@@H]1CN
inactive: [6] | [1] | [2] | [3]

COc1ccc2cc1Oc1cc3c(cc1OC)CC[N+](C)(C)C3Cc1ccc(cc1)Oc1c(OC)c(OC)cc3c1C(C2)[N+](C)(C)CC3 (stereo not drawn)
inactive: [6] | [1] | [2] | [3] | [4]

COc1cc(/C=C2\CCC/C(=C\c3ccc(O)c(OC)c3)C2=O)ccc1O
active: [1] 12 µM | [2] 3.16 µM | [3] 12.6 µM | [4] 10.7 µM | [5] 9.53 µM

O=C(O)Cc1sc(-c2ccc(Cl)cc2)nc1-c1ccccc1
inactive: [6] | [1] | [2] | [3] | [4] | [5]

CO/N=C(/C(=O)N[C@@H]1C(=O)N2C(C(=O)O)=C(CSc3nnnn3C)CS[C@H]12)c1csc(N)n1
inactive: [1] | [2] | [3] | [4] | [5]

CC1CN(c2c(F)c(N)c3c(=O)c(C(=O)O)cn(C4CC4)c3c2F)CC(C)N1 (stereo not drawn)
inactive: [6] | [1] | [2] | [3] | [4] | [5]

CCCCC(=O)OC1CCC2C3CCc4cc(O)ccc4C3CC[C@]12C (stereo partly drawn)
inactive: [7] | [1] | [4]

OCC(O)C(O)C(O)C(O)CO (stereo not drawn)
inactive: [6] | [1] | [2] | [3] | [4] | [5]

C[C@]12CC[C@@H]3c4ccc(O)cc4CC[C@H]3[C@@H]1CCC2OC(=O)CCC1CCCC1 (stereo partly drawn)
inactive: [1] | [4]
active: [2] 12.6 µM

NC(C(=O)O)C(O)c1ccc(O)c(O)c1 (stereo not drawn)
active: [2] 11.2 µM
inactive: [6]

CCOc1ccccc1O[C@@H](c1ccccc1)[C@@H]1CNCCO1
inactive: [8] | [9] | [6]
active: [2] 5.01 µM | [3] 10 µM | [5] 2.69 µM

CC1=C(C/C=C(\C)CCCC(C)CCCC(C)CCCC(C)C)C(=O)c2ccccc2C1=O (stereo not drawn)
inactive: [4]
active: [2] 3.98 µM | [5] 4.78 µM

Oc1cc2cc(CCN3CCN(c4nsc5ccccc45)CC3)c(Cl)cc2[nH]1
inactive: [6]
active: [2] 6.31 µM

C/C=C1/NN(CCCN2CCN(c3cccc(Cl)c3)CC2)C(=O)N1CCOc1ccccc1
active: [5] 5.36 µM
inactive: [3]

C#C[C@@]1(O)CC[C@@H]2[C@H]3CCC4=C/C(=N\O)CC[C@H]4[C@@H]3CC[C@]21CC
inactive: [3] | [4]

Cc1cnc(NC(=O)C2C(=O)c3ccccc3S(=O)(=O)N2C)s1 (stereo not drawn)
inactive: [1] | [2] | [3] | [4] | [5]

Cc1c(C)c2c(c(C)c1O)CCC(C)(CCCC(C)CCCC(C)CCCC(C)C)O2 (stereo not drawn)
not listed: [2] | [8] | [9]
inactive: all other assays above

O=C1Oc2ccccc2C(=O)C1C(CC(O)c1ccc(-c2ccc(Br)cc2)cc1)c1ccccc1 (stereo not drawn)
inactive: [1] | [4]

Nc1nc(Cl)nc2c1ncn2[C@@H]1O[C@H](CO)[C@H](O)C1F (stereo partly drawn)
inactive: [1] | [2] | [3] | [4] | [5]
active: [6] 0.907 µM

CC1(C)SC2[C@@H](N=CN3CCCCCC3)C(=O)N2[C@H]1C(=O)O (stereo partly drawn)
inactive: [6] | [1] | [3] | [4]

CN(C)CC[C@@](O)(c1ccccc1)c1ccccc1Cl
active: [1] 7.57 µM | [2] 4.47 µM | [3] 5.62 µM | [4] 7.57 µM | [5] 1.2 µM
inactive: [6]

C[C@H](CN1c2ccccc2Sc2cccnc21)N(C)C
active: [1] 6.75 µM | [3] 8.91 µM | [5] 1.69 µM
inactive: [6]

COc1ccc(C(=O)/C(Br)=C/C(=O)O)cc1
active: [6] 14.4 µM
inactive: [3] | [4]

CC(C)(C)NC[C@H](O)CSc1nc(-c2ccc(C(N)=O)s2)cs1
inactive: [1] | [3] | [4] | [5]

COC(=O)C1C2CC3c4[nH]c5cc(OC)ccc5c4CCN3CC2CC(OC)C1OC (stereo not drawn)
inactive: [1] | [2] | [3] | [4]
